Assay results as given in PubChem BioAssay AID1159580 (chemical genetic matrix, 2015).
Where “and” joins values, the source holds several entries; their conditions need not be identical. Equal values may be shown once. Screen size: about 5,500 compounds; about 2,000 (36%) were called active. Not shown: some 18% with an inconclusive outcome. Cut-off read from the data, not from the text of the source: active = normalized growth mostly below about 0.91 (no sharp cut-off); inconclusive = no clear call, values can overlap the other calls; inactive = mostly above about 0.92. The list shows a part of the results.

Test: chemical genetic growth profiling, strain panel (AID 1159580);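 note: tested at 20 µM; growth read once vehicle control cultures reached saturation at 30 °C; 1 = growth at the plate median or of vehicle wells; lower values mean less growth of the strain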
Conditions: S. cerevisiae deletion strains, growth OD

Measured: normalized growth

Cc1cc(C(C)(C)C)cc(C)c1CC1=NCCN1
inactive: locus YAL013W, strain DEP1, active compounds read low 1.02 and 0.999 | locus YAL021C, strain ccr4, active compounds read low 0.987 | locus YAL026C, strain drs2, active compounds read low 0.986 | locus YAL030W, strain snc1, active compounds read low 1 | locus YAL040C, strain CLN3, active compounds read low 0.976 | locus YBL061C, strain skt5, active compounds read low 0.999 | locus YBR009C, strain hhf1, active compounds read low 0.957 | locus YBR021W, strain FUR4, active compounds read low 1.02 | locus YBR023C, strain chs3, active compounds read low 1.01 | locus YBR171W, strain sec66, active compounds read low 1.01 | locus YBR229C, strain ROT2, active compounds read low 1.01 | locus YBR231C, strain swc5, active compounds read low 1 | locus YBR279W, strain paf1, active compounds read low 0.993 | locus YCL011C, strain gbp2, active compounds read low 0.988 | locus YCL016C, strain dcc1, active compounds read low 0.99 | locus YCL029C, strain bik1, active compounds read low 1.01 | locus YCL061C, strain MRC1 (second series), active compounds read low 0.999 | locus YCL061C, strain MRC1, active compounds read low 1.02 | locus YCL069W, strain vba3, active compounds read low 1 | locus YCR088W, strain abp1, active compounds read low 0.996 | locus YDL005C, strain med2, active compounds read low 1.01 | locus YDL035C, strain GPR1, active compounds read low 1.03 | locus YDL040C, strain nat1, active compounds read low 1 | locus YDL074C, strain BRE1, active compounds read low 1.02 | locus YDL101C, strain DUN1, active compounds read low 1.01 | locus YDL134C, strain PPH21, active compounds read low 1.02 | locus YDL185W, strain tfp1, active compounds read low 1.01 | locus YDL192W, strain arf1, active compounds read low 1.01 | locus YDR001C, strain nth1, active compounds read low 1.01 | locus YDR069C, strain doa4, active compounds read low 1.02 | locus YDR101C, strain arx1, active compounds read low 1 | locus YDR137W, strain rgp1, active compounds read low 0.994 | locus YDR150W, strain NUM1, active compounds read low 1.02 | locus YDR159W, strain sac3, active compounds read low 0.941 | locus YDR162C, strain NBP2, active compounds read low 1.01 | locus YDR195W, strain ref2 1.01 | locus YDR297W, strain sur2, active compounds read low 1 | locus YDR318W, strain mcm21, active compounds read low 0.995 | locus YDR334W, strain swr1, active compounds read low 0.993 | locus YDR335W, strain msn5, active compounds read low 0.999 | locus YDR363W, strain ESC2, active compounds read low 1 | locus YDR388W, active compounds read low 1 | locus YDR392W, strain spt3, active compounds read low 0.926 | locus YDR502C, strain sam2, active compounds read low 0.998 | locus YEL003W, strain gim4, active compounds read low 1.01 | locus YEL037C, strain rad23, active compounds read low 1 | locus YEL061C, strain CIN8 (second series), active compounds read low 0.997 | locus YEL061C, strain CIN8, active compounds read low 1.02 | locus YER002W, strain NOP16, active compounds read low 1 | locus YER015W, strain faa2, active compounds read low 0.998 | locus YER016W, strain bim1, active compounds read low 0.973 | locus YER110C, active compounds read low 0.994 | locus YER111C, strain swi4, active compounds read low 1 | locus YER155C, strain BEM2 (second series), active compounds read low 1.02 | locus YER155C, strain BEM2, active compounds read low 1.01 | locus YER167W, strain BCK2, active compounds read low 1.01 | locus YFR010W, strain ubp6, active compounds read low 1.02 | locus YGL078C, strain dbp3, active compounds read low 1 | locus YGL086W, strain mad1, active compounds read low 1 | locus YGL167C, strain pmr1, active compounds read low 1 | locus YGL173C, strain kem1, active compounds read low 1.02 | locus YGL227W, strain vid30, active compounds read low 1 | locus YGL240W, strain doc1, active compounds read low 1.03 | locus YGL248W, strain PDE1, active compounds read low 1 | locus YGL253W, strain hxk2, active compounds read low 0.977 | locus YGR078C, strain PAC10, active compounds read low 1.01 | locus YGR135W, strain pre9, active compounds read low 1 | locus YGR229C, strain SMI1, active compounds read low 1.02 | locus YGR252W, strain gcn5, active compounds read low 0.951 | locus YHR013C, strain ard1, active compounds read low 0.971 | locus YHR027C, strain rpn1, active compounds read low 0.993 | locus YHR030C, strain SLT2, active compounds read low 1.02 and 1.01 | locus YHR079C, strain IRE1 (second series), active compounds read low 0.995 | locus YHR079C, strain IRE1, active compounds read low 1.01 | locus YHR094C, strain hxt1, active compounds read low 1 | locus YHR129C, strain ARP1, active compounds read low 1.01 | locus YHR142W, strain chs7, active compounds read low 1.02 | locus YHR200W, strain rpn10, active compounds read low 1 | locus YIL066C, strain RNR3, active compounds read low 1.02 | locus YIL073C, strain SPO22, active compounds read low 1.04 | locus YIL125W, strain kgd1, active compounds read low 0.997 | locus YIR030C, strain dcg1, active compounds read low 1 | locus YJL092W, strain hpr5, active compounds read low 1.02 | locus YJL095W, strain BCK1 (second series), active compounds read low 1.01 | locus YJL095W, strain BCK1, active compounds read low 1.01 and 0.982 | locus YJL115W, strain asf1, active compounds read low 0.985 | locus YJL129C, strain trk1, active compounds read low 1.02 | locus YJL134W, strain LCB3, active compounds read low 1.01 | locus YJL154C, strain vps35, active compounds read low 1.01 | locus YJL164C, strain tpk1, active compounds read low 0.98 | locus YJL166W, strain qcr8, active compounds read low 1.03 | locus YJL168C, strain set2, active compounds read low 0.998 | locus YJL187C, strain SWE1 (second series), active compounds read low 1.03 | locus YJR043C, strain POL32, active compounds read low 1 | locus YJR066W, strain TOR1, active compounds read low 0.937
